# Experimental data reported in paper PMC7862700, “An all-to-all approach to the identification of sequence-specific readers for epigenetic DNA modifications on cytosine”.
# Key:
# Assay in all cases: DAPPL (digital affinity profiling via proximity ligation, sequencing); 10 mM Tris-HCl pH 7.5, 50 mM NaCl, 1 mM DTT, 4% glycerol, room temperature, 30 min; GST-TFs on glutathione beads, 16-mer random dsDNA library, 0.1% formaldehyde crosslink after washing; high values mean tight binding
# HSF1 = HSF1 (Homo sapiens, UniProt Q00613 1-529); conditions: protein: recombinant; tags: N-terminal GST; chain copies: 3; dsDNA, one strand shown
# Method in brief: (§1)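 Yeast served to express human transcription factors as GST fusions, which were then captured on glutathione beads and labelled with DNA barcodes. Pooled with a tag-only sample, they were incubated with 200 nmole of a 16-mer random double-stranded DNA library for 30 min at room temperature in Tris/NaCl/DTT/glycerol buffer, washed, crosslinked with 0.1% formaldehyde, ligated by proximity, amplified by PCR and sequenced. Dividing each hexamer's read frequency for a factor by its frequency for the tag-only sample gives the binding signal.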
# SPIC = target: T1, SPIC (Homo sapiens, UniProt Q8N5J4 1-248); conditions: protein: recombinant; tags: N-terminal GST; dsDNA, one strand shown
# T1 sequence: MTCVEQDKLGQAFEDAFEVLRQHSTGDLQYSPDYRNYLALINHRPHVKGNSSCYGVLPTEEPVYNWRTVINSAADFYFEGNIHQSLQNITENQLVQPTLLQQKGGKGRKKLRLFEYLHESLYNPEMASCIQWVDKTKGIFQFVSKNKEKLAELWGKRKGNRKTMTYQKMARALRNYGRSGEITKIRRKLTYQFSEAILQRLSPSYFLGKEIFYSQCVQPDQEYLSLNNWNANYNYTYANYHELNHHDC
# Method in brief: as §1
# ELK1 = target: T2, ELK1 (Homo sapiens, UniProt P19419 1-428); conditions: protein: recombinant; tags: N-terminal GST; dsDNA, one strand shown
# T2 sequence: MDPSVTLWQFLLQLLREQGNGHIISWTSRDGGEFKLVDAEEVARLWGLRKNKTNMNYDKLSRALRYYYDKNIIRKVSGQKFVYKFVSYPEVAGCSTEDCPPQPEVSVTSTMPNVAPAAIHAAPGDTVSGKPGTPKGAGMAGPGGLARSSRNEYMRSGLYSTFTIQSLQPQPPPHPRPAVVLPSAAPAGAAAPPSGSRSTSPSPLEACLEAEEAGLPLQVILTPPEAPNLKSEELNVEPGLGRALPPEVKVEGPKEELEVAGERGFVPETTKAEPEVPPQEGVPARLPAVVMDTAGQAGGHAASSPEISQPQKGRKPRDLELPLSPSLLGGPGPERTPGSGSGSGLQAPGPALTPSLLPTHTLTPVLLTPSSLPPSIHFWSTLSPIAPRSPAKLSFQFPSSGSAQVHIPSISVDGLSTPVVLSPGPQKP
# Method in brief: as §1
# EHF = target: T3, EHF (Homo sapiens, UniProt Q9NZC4 1-300); conditions: protein: recombinant; tags: N-terminal GST; dsDNA, one strand shown
# T3 sequence: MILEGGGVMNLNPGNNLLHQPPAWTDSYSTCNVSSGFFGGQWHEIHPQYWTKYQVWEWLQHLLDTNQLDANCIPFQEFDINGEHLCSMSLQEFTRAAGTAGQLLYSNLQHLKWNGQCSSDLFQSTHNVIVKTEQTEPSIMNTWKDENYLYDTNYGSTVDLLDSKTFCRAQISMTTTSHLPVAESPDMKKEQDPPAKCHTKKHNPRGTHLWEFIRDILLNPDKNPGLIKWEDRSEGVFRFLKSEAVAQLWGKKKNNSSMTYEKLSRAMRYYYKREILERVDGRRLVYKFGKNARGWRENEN
# Method in brief: as §1
# ELK3 = target: T4, ELK3 (Homo sapiens, UniProt P41970 1-407); conditions: protein: recombinant; tags: N-terminal GST; dsDNA, one strand shown
# T4 sequence: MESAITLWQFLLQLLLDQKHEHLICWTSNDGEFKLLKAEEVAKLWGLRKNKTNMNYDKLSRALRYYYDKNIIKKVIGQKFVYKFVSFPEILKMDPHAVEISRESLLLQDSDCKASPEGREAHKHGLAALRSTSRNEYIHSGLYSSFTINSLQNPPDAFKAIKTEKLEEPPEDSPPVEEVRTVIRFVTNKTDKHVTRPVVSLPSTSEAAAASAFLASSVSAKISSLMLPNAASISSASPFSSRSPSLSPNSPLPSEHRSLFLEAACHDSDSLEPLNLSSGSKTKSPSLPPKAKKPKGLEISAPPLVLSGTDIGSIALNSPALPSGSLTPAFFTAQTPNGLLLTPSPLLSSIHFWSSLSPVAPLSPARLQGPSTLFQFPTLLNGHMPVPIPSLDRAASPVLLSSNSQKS
# Method in brief: as §1
# ELK4 = target: T5, ELK4 (Homo sapiens, UniProt P28324-2 1-405); conditions: protein: recombinant; tags: N-terminal GST; dsDNA, one strand shown
# T5 sequence: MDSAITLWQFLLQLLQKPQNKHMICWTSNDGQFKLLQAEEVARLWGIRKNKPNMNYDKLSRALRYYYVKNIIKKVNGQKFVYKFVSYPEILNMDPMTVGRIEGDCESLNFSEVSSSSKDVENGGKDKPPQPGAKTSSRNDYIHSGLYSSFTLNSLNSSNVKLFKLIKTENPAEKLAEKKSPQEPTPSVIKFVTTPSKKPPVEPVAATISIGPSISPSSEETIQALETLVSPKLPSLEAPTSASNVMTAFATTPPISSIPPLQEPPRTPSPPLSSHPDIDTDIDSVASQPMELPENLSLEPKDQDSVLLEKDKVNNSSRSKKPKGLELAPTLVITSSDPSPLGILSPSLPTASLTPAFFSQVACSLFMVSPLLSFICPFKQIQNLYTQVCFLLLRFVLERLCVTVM
# Method in brief: as §1
# CRX = CRX (Homo sapiens, UniProt O43186 1-299); conditions: protein: recombinant; tags: N-terminal GST; dsDNA, one strand shown
# Method in brief: as §1
# Sequence of HSF1 (Q00613 whole entry, the tested form may be a part): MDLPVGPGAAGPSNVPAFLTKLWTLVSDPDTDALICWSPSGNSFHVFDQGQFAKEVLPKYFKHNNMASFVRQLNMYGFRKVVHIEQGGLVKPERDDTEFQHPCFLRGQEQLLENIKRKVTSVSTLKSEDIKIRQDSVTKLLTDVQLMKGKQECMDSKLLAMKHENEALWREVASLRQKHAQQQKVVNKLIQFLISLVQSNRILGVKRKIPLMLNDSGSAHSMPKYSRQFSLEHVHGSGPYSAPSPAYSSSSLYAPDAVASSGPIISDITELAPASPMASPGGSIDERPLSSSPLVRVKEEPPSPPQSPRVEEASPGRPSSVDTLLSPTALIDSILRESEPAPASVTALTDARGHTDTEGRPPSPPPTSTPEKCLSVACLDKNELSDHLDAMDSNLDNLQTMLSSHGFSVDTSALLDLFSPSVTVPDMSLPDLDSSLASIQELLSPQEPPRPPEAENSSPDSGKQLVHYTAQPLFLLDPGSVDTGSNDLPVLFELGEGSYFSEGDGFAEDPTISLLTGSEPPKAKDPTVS
# Sequence of CRX (O43186 whole entry): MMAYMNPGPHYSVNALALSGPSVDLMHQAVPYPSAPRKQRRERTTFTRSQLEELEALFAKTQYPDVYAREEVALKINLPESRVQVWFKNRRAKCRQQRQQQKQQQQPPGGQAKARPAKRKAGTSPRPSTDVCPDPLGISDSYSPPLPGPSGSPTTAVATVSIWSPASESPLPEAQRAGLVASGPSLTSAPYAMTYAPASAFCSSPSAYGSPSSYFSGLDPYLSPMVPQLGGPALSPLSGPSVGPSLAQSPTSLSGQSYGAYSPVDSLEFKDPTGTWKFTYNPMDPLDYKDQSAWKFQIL
sequence,measurement,setting,value
GAGAAG,binding signal,HSF1,"1.22 fold enrichment (6-mer frequency, TF over GST control)"
GCAGAA,binding signal,HSF1,"1.15 fold enrichment (6-mer frequency, TF over GST control)"
same,binding signal,SPIC,"1.03 fold enrichment (6-mer frequency, TF over GST control)"
TCCAGC,binding signal,ELK1,"1.03 fold enrichment (6-mer frequency, TF over GST control)"
same,binding signal,EHF,"1.04 fold enrichment (6-mer frequency, TF over GST control)"
same,binding signal,ELK3,"1.07 fold enrichment (6-mer frequency, TF over GST control)"
same,binding signal,HSF1,"1.44 fold enrichment (6-mer frequency, TF over GST control)"
same,binding signal,SPIC,"1.06 fold enrichment (6-mer frequency, TF over GST control)"
same,binding signal,ELK4,"1.17 fold enrichment (6-mer frequency, TF over GST control)"
same,binding signal,CRX,"1.08 fold enrichment (6-mer frequency, TF over GST control)"
TCCAGT,binding signal,HSF1,"1.01 fold enrichment (6-mer frequency, TF over GST control)"
CAGAAG,binding signal,HSF1,"1.32 fold enrichment (6-mer frequency, TF over GST control)"
CGAGTA,binding signal,HSF1,"1.1 fold enrichment (6-mer frequency, TF over GST control)"
